Experimental data published in PubChem BioAssay (NCI).
Compounds without any hit were thinned out: in the full panel of roughly 83,000, 20% have a hit.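 How to read the values: 0–100, growth inhibition (40 = 60% inhibited); 0, no net growth; -100 to 0, cell death (-40 = 40% of starting cells died; -100 = all dead).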 The source made the active and inactive calls. How the source made its calls: active means growth percent below 10; inactive means the rest.

How the values were obtained:
Test in all cases: NCI-60 one-dose screen, 48 h (100 = growth as untreated, 0 = no growth, -100 = all killed)
SR leukemia = details: 10 µM unless noted
RPMI-8226 leukemia = details: 10 µM unless noted
OVCAR-8 ovarian = details: 10 µM unless noted
OVCAR-5 ovarian = details: 10 µM unless noted
SK-OV-3 ovarian = details: 10 µM unless noted
IGROV1 ovarian = details: 10 µM unless noted
HS 578T breast = details: 10 µM
NCI/ADR-RES ovarian = details: 10 µM unless noted
T-47D breast = details: 10 µM unless noted
BT-549 breast = details: 10 µM unless noted
MDA-MB-435 melanoma = details: 10 µM unless noted
SW-620 colon = details: 10 µM unless noted
MCF7 breast = details: 10 µM unless noted
HCT-116 colon = details: 10 µM unless noted
HCC-2998 colon = details: 10 µM unless noted
KM12 colon = details: 10 µM unless noted
OVCAR-4 ovarian = details: 10 µM unless noted
OVCAR-3 ovarian = details: 10 µM unless noted

Measured: growth

Cc1cc(NC(=O)c2ccc(N)cc2)ccc1N=Nc1ccc2cc(S(=O)(=O)O)cc(S(=O)(=O)O)c2c1
inactive: SR leukemia 107% | RPMI-8226 leukemia 94% | OVCAR-8 ovarian 107% | OVCAR-5 ovarian 98.7% | SK-OV-3 ovarian 103% | IGROV1 ovarian 102% | HS 578T breast 110% | NCI/ADR-RES ovarian 108% | T-47D breast 105% | BT-549 breast 108% | MDA-MB-435 melanoma 101% | SW-620 colon 96.7% | MCF7 breast 109% | HCT-116 colon 111% | HCC-2998 colon 105% | KM12 colon 105%

CCCCCCCCCC1=NC(C)(C)CN1C(C)(C)CO
inactive: RPMI-8226 leukemia 81% | OVCAR-8 ovarian 102% | OVCAR-5 ovarian 88.3% | OVCAR-4 ovarian 117% | SK-OV-3 ovarian 124% | IGROV1 ovarian 72.1% | OVCAR-3 ovarian 86.1% | HS 578T breast 100% | NCI/ADR-RES ovarian 95.7% | T-47D breast 153% | BT-549 breast 105% | MDA-MB-435 melanoma 110% | SW-620 colon 93.8% | MCF7 breast 95.3% | HCT-116 colon 69.3% | HCC-2998 colon 84.1% | KM12 colon 97.6%

Clc1ccc2c(c1)-c1ccccc1C1=NCCN12
active: SR leukemia 8.25%
inactive: RPMI-8226 leukemia 33% | OVCAR-5 ovarian 41.2% | OVCAR-4 ovarian 44.4% | SK-OV-3 ovarian 36.9% | IGROV1 ovarian 24.3% | OVCAR-3 ovarian 41.1% | HS 578T breast 58.4% | NCI/ADR-RES ovarian 26.3% | T-47D breast 29.6% | BT-549 breast 71.5% | MDA-MB-435 melanoma 29.4% | SW-620 colon 22.5% | MCF7 breast 10.6% | HCT-116 colon 21% | HCC-2998 colon 40.7% | KM12 colon 33.3%

CCNC(=S)N(Cc1ccccc1)Cc1ccccc1
inactive: SR leukemia 72% | RPMI-8226 leukemia 110% | OVCAR-8 ovarian 103% | OVCAR-5 ovarian 91% | SK-OV-3 ovarian 105% | IGROV1 ovarian 113% | OVCAR-3 ovarian 123% | HS 578T breast 136% | NCI/ADR-RES ovarian 106% | BT-549 breast 119% | MDA-MB-435 melanoma 105% | SW-620 colon 115% | MCF7 breast 107% | HCT-116 colon 110% | HCC-2998 colon 98.3% | KM12 colon 114%

O=C1C=CC(=O)N1CO
inactive: RPMI-8226 leukemia 112% | OVCAR-8 ovarian 110% | OVCAR-5 ovarian 101% | OVCAR-4 ovarian 130% | SK-OV-3 ovarian 116% | IGROV1 ovarian 109% | OVCAR-3 ovarian 113% | HS 578T breast 108% | NCI/ADR-RES ovarian 129% | T-47D breast 132% | BT-549 breast 116% | MDA-MB-435 melanoma 127% | SW-620 colon 115% | MCF7 breast 104% | HCT-116 colon 104% | HCC-2998 colon 107% | KM12 colon 128%

O=C1Cc2c([nH]c3ccc([N+](=O)[O-])cc23)-c2ccccc2N1
active: SR leukemia -8.53% | RPMI-8226 leukemia -22.1% | IGROV1 ovarian -41.8% | OVCAR-3 ovarian -14.4% | BT-549 breast 5.54% | SW-620 colon -3.84% | MCF7 breast 8.43% | HCT-116 colon 4.3% | HCC-2998 colon -34.5% | KM12 colon 4.23%
inactive: OVCAR-5 ovarian 12.3% | OVCAR-4 ovarian 16.7% | SK-OV-3 ovarian 28.2% | HS 578T breast 25.6% | NCI/ADR-RES ovarian 14.5% | T-47D breast 22.1% | MDA-MB-435 melanoma 16.2%

COc1cc(/C=C2\C(=O)Nc3ccc(N(C)C)cc32)cc(OC)c1OC
inactive: SR leukemia 19.1% | RPMI-8226 leukemia 14.3% | OVCAR-5 ovarian 71.1% | OVCAR-4 ovarian 42.1% | SK-OV-3 ovarian 45.5% | IGROV1 ovarian 16.6% | T-47D breast 34.3% | MCF7 breast 12% | HCT-116 colon 13.7% | HCC-2998 colon 49.1%
active: HS 578T breast -18.2% | NCI/ADR-RES ovarian 0.228% | BT-549 breast 6.82% | MDA-MB-435 melanoma -37.7% | SW-620 colon 8.08%

COc1ccc(-c2nnc(SCC(=O)Nc3ccc(C(=O)/C=C/c4ccc(Cl)cc4)cc3)n2-c2ccccc2)cc1
inactive: RPMI-8226 leukemia 83.8% | OVCAR-8 ovarian 100% | OVCAR-5 ovarian 107% | OVCAR-4 ovarian 92.4% | SK-OV-3 ovarian 99.5% | IGROV1 ovarian 93.5% | OVCAR-3 ovarian 97.8% | HS 578T breast 96.9% | NCI/ADR-RES ovarian 102% | T-47D breast 88% | BT-549 breast 84.6% | MDA-MB-435 melanoma 105% | SW-620 colon 101% | MCF7 breast 95.3% | HCT-116 colon 76% | HCC-2998 colon 103% | KM12 colon 98.2%

COc1cc2nccc(Oc3ccc(NC(=O)C4(C(=O)Nc5c(F)cc(F)cc5F)CC4)cc3)c2cc1Oc1ccc(N)cn1
active: MDA-MB-435 melanoma 3.8%
inactive: RPMI-8226 leukemia 50.1% | OVCAR-8 ovarian 69.7% | OVCAR-5 ovarian 70% | OVCAR-4 ovarian 28.4% | SK-OV-3 ovarian 81.3% | IGROV1 ovarian 28.1% | OVCAR-3 ovarian 75.3% | HS 578T breast 25.8% | NCI/ADR-RES ovarian 82.3% | T-47D breast 29% | BT-549 breast 74.2% | SW-620 colon 40.3% | MCF7 breast 31.7% | HCT-116 colon 56.6% | HCC-2998 colon 81.5% | KM12 colon 15.5%

COc1ccc(-c2nsc3c2NC(=O)CC3c2cccc(F)c2)cc1 (stereo not given)
inactive: SR leukemia 15.4% | RPMI-8226 leukemia 47.1% | OVCAR-8 ovarian 60.4% | OVCAR-5 ovarian 57% | SK-OV-3 ovarian 58.9% | IGROV1 ovarian 57.2% | NCI/ADR-RES ovarian 22.8% | T-47D breast 33.7% | BT-549 breast 50.3% | SW-620 colon 18% | MCF7 breast 26.4% | HCT-116 colon 22.9% | HCC-2998 colon 78.5% | KM12 colon 16.7%
active: OVCAR-3 ovarian 9.37% | MDA-MB-435 melanoma -34.1%

O=S(=O)(NCC[C@@H]1C[C@H]1c1ccc2ccccc2c1)c1ccc(C(F)(F)F)cc1
inactive: SR leukemia 92.7% | RPMI-8226 leukemia 76% | OVCAR-8 ovarian 97.4% | OVCAR-5 ovarian 99.3% | SK-OV-3 ovarian 103% | IGROV1 ovarian 92% | OVCAR-3 ovarian 101% | HS 578T breast 89.6% | NCI/ADR-RES ovarian 94.3% | BT-549 breast 92.5% | MDA-MB-435 melanoma 99.1% | SW-620 colon 98.6% | MCF7 breast 91.1% | HCT-116 colon 88% | HCC-2998 colon 101% | KM12 colon 95.2%

CCCCCCCCNC(C)C(O)c1ccc(SC(C)C)cc1 (stereo not given)
inactive: RPMI-8226 leukemia 14.8% | OVCAR-4 ovarian 63.9% | SK-OV-3 ovarian 83.9% | IGROV1 ovarian 18.8% | HS 578T breast 49.2% | NCI/ADR-RES ovarian 47.8% | T-47D breast 49.6% | BT-549 breast 59.9% | MCF7 breast 54%
active: SR leukemia -55% | OVCAR-8 ovarian -5.31% | OVCAR-3 ovarian -83% | MDA-MB-435 melanoma -40.8% | SW-620 colon -63.6% | HCT-116 colon -96.9% | HCC-2998 colon -80.4% | KM12 colon -72.1%

CN(C)c1ccc(/C=C(\C#N)c2nc3ccccc3n2C)cc1
inactive: SR leukemia 29.2% | RPMI-8226 leukemia 15.8% | OVCAR-8 ovarian 40.3% | OVCAR-5 ovarian 64.3% | SK-OV-3 ovarian 34.8% | IGROV1 ovarian 32.3% | NCI/ADR-RES ovarian 27.6% | T-47D breast 40.2% | BT-549 breast 39.7% | MCF7 breast 17.9% | HCT-116 colon 33.2% | KM12 colon 26.2%
active: OVCAR-3 ovarian -8.87% | MDA-MB-435 melanoma -26.2%

O=[N+]([O-])c1cccc([I+]c2ccccc2)c1
inactive: RPMI-8226 leukemia 27.9% | OVCAR-8 ovarian 35% | OVCAR-5 ovarian 96.1% | OVCAR-4 ovarian 58.4% | SK-OV-3 ovarian 54.9% | IGROV1 ovarian 31.5% | OVCAR-3 ovarian 58.7% | HS 578T breast 49.6% | NCI/ADR-RES ovarian 77.5% | T-47D breast 50.1% | BT-549 breast 63.3% | MDA-MB-435 melanoma 72.7% | SW-620 colon 40% | MCF7 breast 37.6% | HCT-116 colon 47.7% | HCC-2998 colon 67.2% | KM12 colon 60.5%

Cc1cc(C)c([O-])c(CN(C)CCN(C)Cc2cc(C)cc(C)c2[O-])c1.O=C([O-])c1cccc(C(=O)[O-])n1.[Ti+4]
active: RPMI-8226 leukemia -25.9% | IGROV1 ovarian 6.22% | OVCAR-3 ovarian 9.53% | HS 578T breast 0.477% | NCI/ADR-RES ovarian 7.88% | BT-549 breast -0.731% | MDA-MB-435 melanoma 6.53% | SW-620 colon -19.7% | HCT-116 colon 4.86% | HCC-2998 colon 5.25%
inactive: OVCAR-8 ovarian 20.9% | OVCAR-5 ovarian 22.1% | OVCAR-4 ovarian 22% | SK-OV-3 ovarian 34.3% | T-47D breast 28.4% | MCF7 breast 17.1% | KM12 colon 11%

C=CCn1c(SCC(=O)Nc2ccc(/C(C)=N\O)cc2)nnc1-c1cc(-c2ccccc2)nc2ccccc12
inactive: RPMI-8226 leukemia 47.1% | OVCAR-8 ovarian 53.5% | OVCAR-5 ovarian 85.8% | OVCAR-4 ovarian 75% | SK-OV-3 ovarian 79.6% | OVCAR-3 ovarian 58.3% | HS 578T breast 85.8% | NCI/ADR-RES ovarian 52.8% | T-47D breast 15.2% | BT-549 breast 54% | MDA-MB-435 melanoma 56.1% | SW-620 colon 51.9% | MCF7 breast 21% | HCT-116 colon 44% | HCC-2998 colon 62.1% | KM12 colon 44.8%
active: IGROV1 ovarian 0.364%

O=C(NO)c1ccc(NCc2csc3ccccc23)cc1
inactive: RPMI-8226 leukemia 35.7% | OVCAR-8 ovarian 42% | OVCAR-5 ovarian 73.4% | OVCAR-4 ovarian 67.8% | SK-OV-3 ovarian 81.8% | IGROV1 ovarian 55.6% | OVCAR-3 ovarian 66.8% | HS 578T breast 70.5% | T-47D breast 41.5% | BT-549 breast 77.6% | MDA-MB-435 melanoma 82.4% | SW-620 colon 61.5% | MCF7 breast 83% | HCT-116 colon 34.4% | HCC-2998 colon 73.5% | KM12 colon 66.9%
active: NCI/ADR-RES ovarian 6.83%
